Data taken from PubChem BioAssay (NCI).
Compounds without any hit were thinned out: in the full panel of roughly 79,000, 15% have a hit. Unmarked numbers belong to inactive results. Activity calls are given as the source filed them. Rule as the data show it: active = growth inhibition above about 70%; inactive = the rest.

Key:
[1] = NCI Yeast Anticancer Drug Screen. Data for the rad50 strain (AID 155);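 also: 0% = growth of vehicle-only cultures of the same strain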; details: S. cerevisiae rad50 strain growth inhibition, active compounds read high; at 50.0 µM unless noted
Procedure, shortened: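 Inhibition values express reduced yeast growth in compound-treated cultures relative to vehicle-treated controls.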

[2] = NCI Yeast Anticancer Drug Screen. Data for the mec2-1 strain (AID 157); details: S. cerevisiae mec2-1 strain, active compounds read high; at 50.0 µM unless noted
Procedure, shortened: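 Strain: mec2-1 (DNA repair/cell cycle alteration). Compound exposure, then growth measured; inhibition expressed relative to vehicle.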

[3] = NCI Yeast Anticancer Drug Screen. Data for the sgs1 mgt1 strain (AID 161);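 also: 0% = growth of cultures given vehicle only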; details: S. cerevisiae sgs1 mgt1 strain, active compounds read high; at 50.0 µM unless noted
Procedure, shortened: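 Mutant yeast exposed to compound; growth scored against vehicle-only wells.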

[4] = NCI Yeast Anticancer Drug Screen. Data for the cln2 rad14 strain (AID 165);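 also: 0% = growth equal to vehicle treated cultures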; details: S. cerevisiae cln2 rad14 strain, active compounds read high; at 50.0 µM unless noted
Procedure, shortened: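 Compounds are applied to the cln2 rad14 yeast strain, and growth is then compared with that of vehicle-treated cultures to give inhibition.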

[5] = NCI Yeast Anticancer Drug Screen. Data for the bub3 strain (AID 167); details: S. cerevisiae bub3 mutant strain, active compounds read high; at 50.0 µM unless noted
Procedure, shortened: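 Steps: expose the mutant yeast strain to compound; grow alongside vehicle-treated cultures; measure growth; express inhibition against the vehicle cultures.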

[6] = NCI Yeast Anticancer Drug Screen. Data for the mlh1 rad18 strain (AID 175); details: S. cerevisiae mlh1 rad18 strain growth inhibition, active compounds read high; at 50.0 µM unless noted
Procedure, shortened: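 Read-out is yeast growth inhibition, calculated against vehicle-only controls. The compound was applied to a strain engineered with DNA damage repair alterations.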

Compound | growth inhibition [1] | growth inhibition [2] | growth inhibition [3] | growth inhibition [4] | growth inhibition [5] | growth inhibition [6]
Nc1n[n+](-c2cccc([N+](=O)[O-])c2)no1 | 32.4% | 16.4% | 69.5% | 5.3% | 81.4% (active) | 32.5%
O=C(Nc1ccc(Cl)c(Cl)c1)Oc1cccc(NC(=S)Nc2ccccc2)c1 | 36.9% | 90.2% (active) | 93% (active) | 91.5% (active) | 69.8% | 94.7% (active)
COc1ccc(C2(O)OCC(COc3cc(C)c(Cl)c(C)c3)O2)cc1OC (stereo unspecified) | -10% | 1.35% | 8.85% | 18.5% | -6.05% | 3.45%
C/C(=N\N/C=N/S(=O)(=O)c1ccccc1)c1ccccc1 | -12.2% | 4.55% | -6.35% | 5.6% | 0.55% | -1.55%
FC(F)(F)c1ccc2nc(NCc3ccccc3)c(-c3ccccc3)nc2c1 | 3.85% | 15.6% | 24.6% | -6.25% | 26.9% | 35.8%
CCOC(=O)C12CCCC1(O)N(NC(=O)OC)C(C)=C2C(=O)OC (stereo unspecified) | -6.6% | -7.65% | 2.05% | -63.4% | -5.6% | -6.5%
Cc1ccc(NC(=O)Oc2ccc(C#N)cc2)c(C)c1 | 7.45% | -22.8% | -0.9% | 2.05% | -3.35% | 8.9%
ClCCCN(CCCCl)c1ccc(C=Nc2cccc(Cl)c2)c(Cl)c1 | 91.1% (active) | 76.6% (active) | 95.5% (active) | 85.2% (active) | 81.5% (active) | 93.5% (active)
O=C(Cc1ccccc1)N/N=C(/c1nc2ccc([N+](=O)[O-])cc2[nH]c1=O)C(O)c1ccccc1Cl (stereo unspecified) | 0.8% | 2.6% | 6.8% | 2.2% | 5.7% | 16.1%
CCOc1cccc(OCC)c1 | 23.1% | 27.1% | -7.4% | -2.05% | 1.4% | 13.9%
O=C(O)/C(=C/c1cccs1)c1ccc(F)cc1 | 19.1% | 12.2% | 15% | 28.9% | -3.2% | 3.75%
CCOC(=O)c1sc(SC)nc1NC(=O)c1ccccc1 | -18.4% | -9% | -5.45% | 3.2% | -3.4% | -33.2%
S=c1c(-c2ccccc2)cnc2sccn12 | 40.9% | 29.8% | 8.3% | -22.6% | 19.8% | 18.4%
Cc1nc2ccccc2c(=O)n1NC(=O)Cc1ccccc1 | -22.6% | -11.1% | -7.45% | 2.2% | -12.4% | -23.1%
O=C(O)CSCC(=O)Nc1ccccc1Cl | -11.6% | -10.3% | 14.6% | 6.05% | 4.3% | -0.35%
COC(=O)c1ccccc1CC1Cc2ccc3c(c2C1=O)CCCC3 (stereo unspecified) | -1.35% | -65.7% | -13.3% | 5.4% | 17.8% | 3.3%
CCn1c2ccccc2c2cc(N=Nc3ccc4c(c3)c3ccccc3n4CC)ccc21 | 44.5% | 14.7% | 19.9% | 41.2% | 45.2% | 35.5%
CC(=O)CC(=O)Nc1ccc2ccccc2c1 | -1.9% | -12% | -8.3% | -36.4% | -37.9% | -14.6%
CCCCCCCC[n+]1ccc(C#N)cc1 | 11.7% | 4% | 14.3% | 15.9% | 5.65% | 19%
C=C(C)C1CC[C@@](C)(O)[C@H](C#N)C1 (stereo partly specified) | 6.15% | -15.7% | -22.8% | -12.2% | -38.5% | -44%
CC(=O)Oc1cccc2c1C(=O)c1c(OC(C)=O)cc(C)cc1C2=O | 10.8% | 5.35% | 1.85% | -0.85% | -41% | -15.6%

Compound | growth inhibition [1] | growth inhibition [2] | growth inhibition [3] | growth inhibition [4] | growth inhibition [5] | growth inhibition [6]
Nc1nc2ncc(COc3ccc(C(=O)O)cc3)nc2c(=O)[nH]1 | 18.8% | 3.2% | 31.6% | -16.1% | 53.2% | 13.6%
O=C1CCCC(=O)N1n1c(Cc2ccc(Cl)cc2)n[nH]c1=O | -31.6% | -11.8% | 1.3% | 7.5% | -19.6% | -1.5%
O=C(O)CCC1NCCCO1 (stereo unspecified) | 1.85% | 3% | 3.7% | -35.1% | -4.15% | 0.75%
COc1ccc(/C=N/N=C(/C(=O)c2ccc(OC)cc2)c2ccc(OC)cc2)cc1 | 32.6% | 0.3% | 11.8% | 3.2% | 2.2% | 6.8%
O=C(CC(=O)c1ccc(OC(=O)c2ccccc2)cc1O)c1ccccc1 | -12.7% | -4.95% | -2.8% | -16.1% | 8% | -27.6%
Nc1ccc(C(=O)N/N=C/c2ccccc2O)cc1 | 16.9% | 12.7% | 4.15% | 7.55% | 0% | 19.2%
C=CCOc1cc2c(cc1C(CC)c1ccc(OCc3ccccc3)cc1)OCO2 (stereo unspecified) | 31.9% | 5.2% | -2.85% | 13.9% | 0.9% | -10.2%
CCCCc1cc(C(=O)OC/C(C)=N/NC(N)=O)c2ccccc2n1 | -6.7% | 25.8% | 18.9% | -27.6% | 35.8% | 9.45%
CCCCCCC(=O)OCC(=O)c1ccc(Br)cc1 | 2.85% | 28.2% | 15.2% | -115% | 22.2% | 15%
N#CCCN1CCCC(=O)NC1=O | 4.4% | -14.4% | -5.35% | -37.7% | -7.4% | -15.4%
Cc1nc2c(=O)[nH]c(=O)[nH]c2s1 | -12.6% | 5.05% | -4.2% | -12% | -7.5% | -8.6%
O=C(Nc1ccc(Cl)cc1)Nc1nnc(-c2cccc(Cl)c2)o1 | 5.8% | 5.75% | 26.9% | -51.9% | 0.2% | 15%
CCOC(=O)C(C)NC(=O)C(C)NC(=O)C(C)NC(=O)C(C)NC(=O)C(C)NC(=O)OCc1ccccc1 (stereo unspecified) | 87.1% (active) | 85.8% (active) | 7.15% | -0.35% | 15.7% | -46.8%
O=C(O)c1cc([N+](=O)[O-])cc2c(=O)c3cnccc3[nH]c12 | -23.6% | -0.35% | -1.95% | -25.6% | -8.5% | -9.7%
COS(=O)(=O)N(C)c1nc(N(C)C)nc(N(C)C)n1 | -2.25% | -12.2% | -1.2% | 22.9% | 3.95% | -0.95%
COc1ccc(/C=C(/NC(=O)c2ccccc2)C(=O)O)c(OC)c1 | -7.35% | -5.1% | 1.2% | -61.4% | -10.1% | -9.65%
CCOC(=O)CN(c1c(C)cc([N+](=O)[O-])c2ccccc12)S(=O)(=O)c1ccccc1 | 50.1% | 13.8% | 33.8% | 6.65% | 16.9% | 12.2%
COc1ccc(C2c3c(ccc4ccccc34)Oc3ccc4ccccc4c32)cc1 | -8.05% | -23.6% | 7.5% | 6.85% | 2.85% | -8.45%
Clc1ccc(OCC(COc2ccccc2)Oc2nc(-c3ccccc3)nc(-c3ccccc3)n2)cc1 (stereo unspecified) | -14.2% | 2.25% | 3.1% | -5.8% | -8.6% | -17.1%
CCCCCCCCCCCCCCCCCC(=O)N1CCN(C(=O)CCCCCCCCCCCCCCCCC)C1 | 30.4% | -18.3% | -4.3% | -19.2% | -1.25% | 1.05%
